The entries come from a sample that favours hits as a whole.
CD40 NFkB inh – inhibitors of CD40-induced NF-kB signaling, primary screen, BL2 cells, luciferase reporter, single point; CD40L-induced, 4 h; AID 1053188, 2014; inhibition, % at 10 µM; hit rate 0.94% among 83,000;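 active = mean inhibition of at least 50% with a set share of replicates also reaching that level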;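 also: 0% = neutral control wells and 100% = IKK inhibitor VII at 50 µM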
Active calls of the source: *; ! = a repeat was not active; [ ] = another dose, or the depositor's remark.

SMILES | CD40 NFkB inh
COCC(=O)N1CCC(Oc2ccc(C(=O)NCCCn3cccn3)cc2)CC1 | 4
CCCCC[C@H](O)/C=C/[C@@H]1[C@@H](C/C=C\CCCC(=O)O)[C@@H](O)C[C@H]1O | -3
COC(=O)c1nn(-c2ccccc2)c(-c2ccccc2)c1C(=O)c1ccccc1 | 7
O=C(CC(=O)c1ccccc1)c1ccccc1 | -74
CC(C)NC(=O)Nc1ccc2c(c1)C(=O)N(C)C[C@H](C)[C@H](CN(C)C(=O)NC(C)C)O2 | -4
CC(=O)Nc1ccc(-c2csc(NNC(=O)c3ccc(C)cc3)n2)cc1 | -18
C[C@@H]1CN([C@@H](C)CO)C(=O)c2ccccc2-c2ccccc2CO[C@@H]1CN(C)Cc1ccccc1C(F)(F)F | 53*[25 µM]
O=C(Cc1ccncc1)Nc1ccc2c(c1)[C@@H]1C[C@@H](CC(=O)N3CCc4ccccc4C3)O[C@@H](CO)[C@@H]1O2 | 8[25 µM]
CCN(CC(=O)Nc1ccccc1C(F)(F)F)C(=O)Cc1sc(C)nc1-c1ccc(F)cc1 | -13
N#C[C@H]1[C@H](c2ccc(C#Cc3cccc(F)c3)cc2)[C@@H](CO)N1C(=O)C1CC1 | 37
C[C@H](CO)N1C[C@H](C)[C@H](CN(C)Cc2cccc(F)c2)OCc2ccccc2-c2c(n(C)c3ccccc23)C1=O | 10
C[C@@H]1CN([C@H](C)CO)C(=O)c2ccccc2-c2ccccc2CO[C@@H]1CN(C)Cc1ccccc1 | 11
Cc1nc(NS(=O)(=O)c2ccccc2C)c2c3c(sc2n1)CCC3 | -4
COc1ccc(S(=O)(=O)N(C)C[C@@H]2Oc3ccc(NC(=O)Nc4ccc(C(F)(F)F)cc4)cc3C(=O)N([C@H](C)CO)C[C@H]2C)cc1 | 53*[25 µM]
O=C(Cc1ccccc1)c1c[nH]c(C(=O)NC2CCCC2)c1 | -3
COc1ccccc1NS(=O)(=O)c1cc(C(=O)N2CCCCCC2)ccc1C | 11
O=S(=O)(c1cccc(F)c1)N1[C@@H]2CNC[C@H]1C2c1ccc(/C=C/c2ccccc2)cc1 (some centres undefined) | -20
Cc1cc(NC(=O)c2cc(-c3ccccc3)on2)no1 | -49
O=C1C[C@H](c2ccccc2)C(=O)N[C@H](c2ccccc2)C/C=C\C[C@@H](c2ccccc2)N1 | 19[25 µM]
CCn1c(CNC(=O)C(C)(C)C)nc2ccccc21 | 4
O=C1c2ccccc2-c2c1c1ccccc1c(=O)n2CCO | -182
Cc1ccc(-c2ccc(C3[C@@H]4CN(C(=O)Nc5ccc(C(F)(F)F)cc5)C[C@H]3N4)cc2)cc1 (some centres undefined) | 25[25 µM]
COCCNC(=O)c1c(N)n(CCC2=CCCCC2)c2nc3ccccc3nc12 | 15
COc1ccc(-c2cnc3n2CCCCC3)cc1 | 2
O=C(Nc1nc2ccccc2s1)c1ccc(OCC2CCCO2)cc1 (centres undefined) | 56*
SMILES | CD40 NFkB inh
O=C(C[C@@H]1CC[C@H]2NC[C@@H](O)COC[C@@H]2O1)Nc1ccc(-c2ccccc2)cc1 | -8[25 µM]
O=C(Nc1ccc(N2CCOCC2)cc1)c1cnccn1 | 81*
CC(C)C(C)NC(=O)COc1ccc([N+](=O)[O-])cc1Cl (centres undefined) | 3
Cc1ccc(S(=O)(=O)Nc2ccc(C(=O)Nc3cc(C)on3)cc2)cc1 | 12
COc1ccc(C#Cc2ccc([C@H]3[C@H]4CN(C(=O)c5ccncc5)CCCCN4[C@H]3CO)cc2)cc1 | 53*[25 µM]
O=C(c1ccco1)N1CCN(C23CC4CC(CC(C4)C2)C3)CC1 | 5
COc1cc(C=NOC(=O)Nc2ccccc2)cc(OC)c1OC | -26
CC(C)(C)[C@H](N)C(=O)N[C@H]1CCC2C3CC=C4C[C@@H](O)CC[C@]4(C)C3CC[C@@]21C (some centres undefined) | 103*
COc1ccc(N2CCN(C(=O)CN(C)S(=O)(=O)c3ccc4c(c3)c(=O)n(C)c(=O)n4C)CC2)cc1 | 4
O=C(Nc1ccccc1Cl)N1[C@@H]2CNC[C@H]1C2c1ccc(/C=C/c2ccccc2)cc1 (some centres undefined) | 58*!
C[C@H]1CN([C@@H](C)CO)C(=O)c2c(c3ccccc3n2C)-c2ccccc2CO[C@@H]1CN(C)C(=O)Nc1cccc(C(F)(F)F)c1 | 64*[25 µM]
COC(=O)c1nn(-c2ccc(-c3ccccc3)cc2)cc1O | 70*
COc1ccc2c3c([nH]c2c1)[C@@H](CO)NCC31CN(S(=O)(=O)c2cccc(C)c2)C1 | -21[25 µM]
COc1ccc2cc(C3(C)NC(=O)NC3=O)ccc2c1 (centres undefined) | 9
CC(C)(C)NC(=O)/C=C/c1cccs1 | -12
CCc1ccc2oc(-c3ccc(OC)cc3)cc(=Nc3c(C)n(C)n(-c4ccccc4)c3=O)c2c1 | 50*
Nc1ccc(Oc2cc(N)cc(Oc3ccccc3)c2)cc1 | -54
COc1ccccc1OCCn1cc(/C=N/NC(=O)c2ccncc2)c2ccccc21 | 0
Cc1noc(C)c1S(=O)(=O)Nc1ccc2c(c1)C(=O)N([C@H](C)CO)C[C@@H](C)[C@H](CN(C)C(=O)Nc1cccc3ccccc13)OCCCC[C@@H](C)O2 | 75*[25 µM]
C[C@@H]1CCCCO[C@@H](CN(C)Cc2ccc(C(F)(F)F)cc2)[C@H](C)CN([C@@H](C)CO)C(=O)c2cc(NC(=O)Nc3cccc4ccccc34)ccc2O1 | 10[25 µM]
COc1cccc(S(=O)(=O)N[C@H]2CC[C@@H](CC(=O)NC3Cc4ccccc4C3)O[C@@H]2CO)c1 | -9[25 µM]
O=C(O)Cc1c[nH]c2cccc(O)c12 | 10
C[C@H](CO)N1C[C@H](C)[C@H](CN(C)Cc2ccccc2C(F)(F)F)OCc2ccccc2-c2ccccc2C1=O | 45[25 µM]
CO[C@H]1CC[C@@H]2CCOc3c(C#N)cccc3C(=O)N(C)C[C@H](c3ccccc3)CC(=O)N(C)C[C@H]1O2 | 4[25 µM]
C[C@@H]1CN([C@@H](C)CO)C(=O)c2ccccc2-c2ccccc2CO[C@H]1CN(C)Cc1ccccc1C(F)(F)F | 66*[25 µM]
CS(=O)c1ccccc1O (centres undefined) | 12
COc1cccc(NC(=O)CCc2nc(-c3cccs3)no2)c1 | 12

Bioassay records: PubChem, Broad Institute
